HT1080 IDH1KD tx = qHTS for induction of synthetic lethality in tumor cells producing 2HG: qHTS for the HT-1080-IDH1KD cell line; HT-1080 IDH1 knockdown viability, ATP luminescence, 48 h; Potency, µM (doses to about 46.1 µM), inactives show at the top dose activity, negative = toxicity, usual class: cytotoxic; hit rate 2% among 360,000;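 also: potency is read from the fitted curve at half-maximal effect; 0% = DMSO wells and -100% = cell-free medium wells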
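Assay cells: HT-1080 with IDH1 knockdown, 750 per well, RPMI/5% FBS. Exposure: 48 h at 37 °C following 2 h pre-incubation. Read: CellTiter-Glo luminescence; fitted concentration-response, curve class assigned.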
DT40 TDP1 no CPT = qHTS for Inhibitors of human tyrosyl-DNA phosphodiesterase 1 (TDP1): qHTS in cells in absence of CPT | DT40 Tdp1-/- hTDP1 cells, no CPT, ATP luminescence, 48 h | Potency, µM (titrated, usually from 46.2 µM), inactives show top-dose activity change, negative = growth inhibition, hits mostly inhibitors | hit rate 15% among 420,000 | AID 686978, 2013; also: potency is read from the fitted curve at half-maximal effect; nearly all actives have a fitted effect of over 55% in size
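Compound effects on proliferation are scored in DT40 Tdp1-/-;hTDP1 cells in the absence of CPT. ATP levels (CellTiter-Glo luminescence) are recorded after a ≥48 hr, 37 °C incubation.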
TDP1 cell CPT = qHTS for Inhibitors of human tyrosyl-DNA phosphodiesterase 1 (TDP1): qHTS in cells in presence of CPT. chicken DT40 Tdp1-/-;hTDP1 cells + 20 nM CPT, ATP luminescence, 48 h. Potency, µM (series often up to 46.2 µM), without a hit: at the top dose activity change, negative = growth inhibition, usual class: inhibitors. hit rate 12% among 420,000; also: potency is read from the fitted curve at half-maximal effect; nearly all actives have a fitted effect of over 55% in size
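Chicken DT40 Tdp1-/- cells stably complemented with human TDP1 were seeded at 400 cells/well in medium containing 20 nM camptothecin, exposed to pin-transferred compounds, and grown at 37 °C for at least 48 hr. Viability was read as ATP luminescence.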
HT1080NT lethal = qHTS for induction of synthetic lethality in tumor cells producing 2HG: qHTS for the HT-1080-NT fibrosarcoma cell line | HT-1080-NT fibrosarcoma viability, CellTiter-Glo ATP luminescence, 48 h | Potency, µM (highest dose often 46.1 µM), for inactives: at the top dose activity, negative = less viability, usual class: cytotoxic | hit rate 1.6% among 360,000 | AID 686970, 2013;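 also: NT is the 2HG producing partner of a matched IDH1 knockdown line; potency is read from the fitted curve at half-maximal effect; 0% = DMSO-treated cells and -100% = media-only wells without cells; nearly all actives have a fitted effect of over 55% in size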
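Fibrosarcoma NT cells, 750 per well in 5% FBS RPMI, were exposed to compound for 48 hours. Viability: CellTiter-Glo luminescence.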
IL-1B inflam inh = qHTS for Inhibitors of Inflammasome Signaling: IL-1-beta AlphaLISA Primary Screen; activity change, % at 57.5 µM; AID 743279, 2014; THP-1 LPS/ATP IL-1B secretion, AlphaLISA, 16 h; stronger effect = lower value; hit rate 4.7% among 360,000; in the data active = activity change below about -50%; inconclusive = mostly about -30% to -49%
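THP-1 cells pretreated 1 hr with compounds (up to 57.5 uM final), then stimulated with LPS (250 ng/mL final) plus ATP (1.25 mM final); secreted IL-1B measured by AlphaLISA after 16 hr, decreased signal indicating inhibition.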
* = called active by the depositor; [ ] = dose if it differs, or a comment. An excerpt weighted towards active compounds, which were near 19% of everything screened. Unless noted, calls follow the shape of the dose curve; as a rule, active = well fitted curve in the direction sought with a large enough effect; inconclusive = small, poorly fitted or top-dose-only effect, or another doubt; inactive = no such curve, though single readings can be large; an effect the other way counts as inactive or inconclusive. Unless noted, % is scaled to controls: 0 for no effect and ±100 for the full control effect.

How did COc1cc2c(cc1OC)C(COc1ccccc1OC)N(C(C)=O)CC2 (configuration not stated) do in these assays?
HT1080 IDH1KD tx: -0.7%; DT40 TDP1 no CPT: -17.1%; TDP1 cell CPT: 0.0%; HT1080NT lethal: 3.0%; IL-1B inflam inh: 17.3

Results for Cc1[nH]c2ccccc2c1N=Nc1cc(C(=O)O)cc(C(=O)O)c1 ?
HT1080 IDH1KD tx: 1.1%; DT40 TDP1 no CPT: -23.9%; TDP1 cell CPT: -6.8%; HT1080NT lethal: -3.7%; IL-1B inflam inh: -3.8

What do the screens show for `COc1ccc(C2=NN(CCC(=O)NCCc3ccccc3)C(=O)CC2)cc1`?
DT40 TDP1 no CPT: -12.0%; TDP1 cell CPT: -23.7%

How did COc1ccc(C2/C=C\CN(C(=O)Nc3ccccc3)CC(=O)N2Cc2ccc(F)cc2)cc1 (configuration not stated) do in these assays?
HT1080 IDH1KD tx: -1.6%; DT40 TDP1 no CPT: inconclusive; TDP1 cell CPT: inconclusive; HT1080NT lethal: -0.8%; IL-1B inflam inh: 2.3

How did Cc1ccsc1C(=O)C1CCCN(Cc2cc(F)ccc2-n2cccn2)C1 (configuration not stated) do in these assays?
HT1080 IDH1KD tx: -16.7%; DT40 TDP1 no CPT: 11.6µM*; TDP1 cell CPT: 9.2µM*; HT1080NT lethal: -29.6%; IL-1B inflam inh: -18.8

What do the screens show for `CCCCCNC(=O)CSC1=N/C(=C\c2ccc(Cl)c(Cl)c2)C(=O)N1CC`?
HT1080 IDH1KD tx: 4.6%; DT40 TDP1 no CPT: -5.2%; TDP1 cell CPT: -13.2%; HT1080NT lethal: 12.5%; IL-1B inflam inh: 10.0

How did COC(=O)C1SCC2C(=O)N(Cc3ccc(Cl)c(Cl)c3)CC(=O)N21 (configuration not stated) do in these assays?
HT1080 IDH1KD tx: -0.4%; DT40 TDP1 no CPT: inconclusive; TDP1 cell CPT: 23.1µM*; HT1080NT lethal: -6.9%; IL-1B inflam inh: -4.8

What do the screens show for `CCCc1ccc(-c2cc(C(=O)N/N=C/c3ccc([N+](=O)[O-])o3)c3ccccc3n2)cc1`?
HT1080 IDH1KD tx: 6.51µM*; DT40 TDP1 no CPT: 8.2µM*; TDP1 cell CPT: 16.4µM*; HT1080NT lethal: 7.31µM*; IL-1B inflam inh: -16.2

Results for COc1ccc(CNC(=O)c2ccc3nc(C(C)C)oc3c2)cc1OC ?
DT40 TDP1 no CPT: inconclusive; TDP1 cell CPT: 23.1µM*

What do the screens show for `CCCSc1ncc(Cl)c(C(=O)Nc2sc3c(c2C(N)=O)CCCC3)n1`?
DT40 TDP1 no CPT: 12.8%; TDP1 cell CPT: 20.7%

What do the screens show for `CS(=O)(=O)Nc1ccc(C2=NN(S(C)(=O)=O)C(c3ccc4nccnc4c3)C2)cc1` (configuration not stated)?
HT1080 IDH1KD tx: 4.6%; DT40 TDP1 no CPT: 0.7%; TDP1 cell CPT: -18.7%; HT1080NT lethal: 0.8%; IL-1B inflam inh: 0.7

How did COCc1ccc(CN2CCOc3c(cc(-c4cc(C)c5cccc(OC)c5n4)cc3OC)C2)o1 do in these assays?
DT40 TDP1 no CPT: 20.6µM*; TDP1 cell CPT: -5.0%[9.04 µM]

How did Cc1ccc(S(=O)(=O)N2CCCCC2)cc1C(=O)OCC(=O)N1c2ccccc2NC(=O)C1(C)C do in these assays?
HT1080 IDH1KD tx: 11.7%; DT40 TDP1 no CPT: inconclusive; TDP1 cell CPT: inconclusive; HT1080NT lethal: 14.0%; IL-1B inflam inh: -7.2

What do the screens show for `COc1ccccc1NS(=O)(=O)c1ccc(C)c(C(=O)NC2CCN(Cc3ccccc3)CC2)c1`?
HT1080 IDH1KD tx: -15.1%; DT40 TDP1 no CPT: 16.4µM*; TDP1 cell CPT: 20.6µM*; HT1080NT lethal: -11.8%; IL-1B inflam inh: -57.3*

How did NC(=O)CCC(NC(=O)c1ccc(Cl)cc1)C(=O)NCCc1ccc2c(c1)OCCO2 (configuration not stated) do in these assays?
HT1080 IDH1KD tx: -0.3%; DT40 TDP1 no CPT: -7.2%; TDP1 cell CPT: -13.0%; HT1080NT lethal: -9.8%; IL-1B inflam inh: 1.9

Results for CN(C)c1ccc(C(I)C(I)c2ccnc3ccccc23)cc1 (configuration not stated) ?
DT40 TDP1 no CPT: 10µM*; TDP1 cell CPT: 11.2µM*

Results for COc1ccc(OC)c(NC(=O)c2oc3c(c2C)C(O)CC(C)(C)C3)c1 (configuration not stated) ?
HT1080 IDH1KD tx: -0.2%; DT40 TDP1 no CPT: inconclusive; TDP1 cell CPT: 14.6µM*; HT1080NT lethal: 5.9%; IL-1B inflam inh: -4.1

How did COCc1cccc(-c2csc(C(C)(O)c3cccc(OC)c3)n2)c1 (configuration not stated) do in these assays?
HT1080 IDH1KD tx: inconclusive; DT40 TDP1 no CPT: inconclusive; TDP1 cell CPT: 13µM*; HT1080NT lethal: inconclusive; IL-1B inflam inh: 4.4

What do the screens show for `COc1ccc(/C=C2\C(=O)ON=C2c2ccccc2)cc1`?
HT1080 IDH1KD tx: -12.8%; DT40 TDP1 no CPT: 20.6µM*; TDP1 cell CPT: inconclusive; HT1080NT lethal: -1.5%; IL-1B inflam inh: inconclusive

How did COc1ccc(C(C)=O)cc1CSC(=N)N do in these assays?
HT1080 IDH1KD tx: 0.7%; DT40 TDP1 no CPT: -25.7%; TDP1 cell CPT: inconclusive; HT1080NT lethal: 0.3%; IL-1B inflam inh: -8.6

How did CN(CCC1CCOCC1)C(=O)C1CCC(=O)N(CCc2ccccc2)C1 (configuration not stated) do in these assays?
HT1080 IDH1KD tx: -1.5%; DT40 TDP1 no CPT: 8.2%; TDP1 cell CPT: 11.2%; HT1080NT lethal: 0.0%; IL-1B inflam inh: 8.0

Results for Cc1ccc(C)c(NC(=O)c2ccc3c(c2)N(Cc2ccc(F)cc2)C(=O)CS3=O)c1 (configuration not stated) ?
HT1080 IDH1KD tx: 2.9%; DT40 TDP1 no CPT: -26.8%; TDP1 cell CPT: -24.9%; HT1080NT lethal: 7.5%; IL-1B inflam inh: -3.6

Results for CCCCn1c(NCc2ccc(OC)cc2O)nc2ccccc21 ?
HT1080 IDH1KD tx: -8.5%; DT40 TDP1 no CPT: 10.3µM*; TDP1 cell CPT: 14.6µM*; HT1080NT lethal: -9.5%; IL-1B inflam inh: -17.7

How did O=C(c1ccccc1)c1cnc(Nc2ccccc2Cl)s1 do in these assays?
HT1080 IDH1KD tx: -15.3%; DT40 TDP1 no CPT: -7.7%; TDP1 cell CPT: -21.5%; HT1080NT lethal: -3.1%; IL-1B inflam inh: -57.8*

What do the screens show for `CCn1nc(C)cc1C(=O)Sc1ccc(Cl)cc1Cl`?
HT1080 IDH1KD tx: inconclusive; DT40 TDP1 no CPT: 3.66µM*; TDP1 cell CPT: 3.66µM*; HT1080NT lethal: inconclusive; IL-1B inflam inh: -62.5*

Results for c1ccc(Nc2ccccc2)cc1 ?
HT1080 IDH1KD tx: 26.4%; DT40 TDP1 no CPT: 0.5%; TDP1 cell CPT: 5.0%; HT1080NT lethal: 2.4%; IL-1B inflam inh: -5.1

How did COc1ccc(-c2coc3c(C(=O)NCc4ccccc4)cccc23)c(C)c1 do in these assays?
HT1080 IDH1KD tx: inconclusive; DT40 TDP1 no CPT: inconclusive; TDP1 cell CPT: inconclusive; HT1080NT lethal: inconclusive; IL-1B inflam inh: -18.4

Results for CCOC(=O)C1=C(CS(=O)(=O)c2ccc(C)cc2)NC(=O)NC1c1ccc(C(C)C)cc1 (configuration not stated) ?
DT40 TDP1 no CPT: 11.6µM*; TDP1 cell CPT: 18.4µM*

How did COc1cccc(N2CCN(c3ncnc4c3cnn4-c3ccc(C)cc3C)CC2)c1 do in these assays?
HT1080 IDH1KD tx: inconclusive; DT40 TDP1 no CPT: 2.59µM*; TDP1 cell CPT: 1.84µM*; HT1080NT lethal: 23.1µM*; IL-1B inflam inh: -79.5*

Results for COc1ccc(-c2noc(N3CCCC(C(=O)Nc4cc(F)ccc4F)C3)n2)cc1 (configuration not stated) ?
HT1080 IDH1KD tx: 1.5%; DT40 TDP1 no CPT: 18.4µM*; TDP1 cell CPT: inconclusive; HT1080NT lethal: -0.6%; IL-1B inflam inh: -0.1

Compound activity: PubChem BioAssay, National Center for Advancing Translational Sciences (NCATS)
